The campaign covered roughly 16,000 compounds. About 5,100 (32%) were called active. Inconclusive results (about 25%) are left out. The list shows a part of the results. Unmarked numbers belong to inactive results. The call rests on the fitted dose curve; in most records, active means well fitted curve in the direction sought with a large enough effect; inconclusive means small, poorly fitted or top-dose-only effect, or effect the other way; inactive means no such curve, though single readings can be large or run the other way.
Molecular target: Cytochrome P450 3A4 (Homo sapiens) (UniProt P08684)
Sequence (P08684 whole entry, looked up): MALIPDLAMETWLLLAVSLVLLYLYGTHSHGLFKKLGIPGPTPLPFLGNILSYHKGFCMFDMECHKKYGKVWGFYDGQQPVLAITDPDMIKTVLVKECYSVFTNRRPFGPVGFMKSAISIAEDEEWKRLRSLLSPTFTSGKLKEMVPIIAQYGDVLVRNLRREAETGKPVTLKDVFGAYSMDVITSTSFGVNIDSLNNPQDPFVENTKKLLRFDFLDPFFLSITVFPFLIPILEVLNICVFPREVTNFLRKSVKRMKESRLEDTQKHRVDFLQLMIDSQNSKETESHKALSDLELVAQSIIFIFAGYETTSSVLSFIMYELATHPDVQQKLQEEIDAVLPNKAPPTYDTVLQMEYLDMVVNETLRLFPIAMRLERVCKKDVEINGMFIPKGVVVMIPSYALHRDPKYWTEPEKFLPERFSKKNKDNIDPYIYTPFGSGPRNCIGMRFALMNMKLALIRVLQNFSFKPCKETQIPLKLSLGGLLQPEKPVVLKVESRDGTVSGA
Test: Cytochrome panel assay with activity outcomes
Settings: recombinant CYP, pro-luciferin dealkylation, luminescence, p450-cyp3a4; series mostly up to 57.1 µM
On the % scale 0 is the no-effect control and ±100 the full control effect.

| SMILES | activity, negative = inhibition | AC50 |
| --- | --- | --- |
| O=C(CC1CCCC1)Nc1ccc2c(c1)CCC2 | – | 14.1 µM (active) |
| O=C(O)CN(CCN(CC(=O)O)CC(=O)O)CC(=O)O.[Cu] | 10.2% [at 11.4 µM] | – |
| Cc1cc(NC(=S)Nc2ccccc2)ccc1Br | – | 20 µM (active) |
| Cn1c(=O)c2cc(S(=O)(=O)NCCC(=O)NCc3ccccc3Cl)ccc2n(C)c1=O | – | 14.1 µM (active) |
| NCC[C@H]1CCC[C@H](CCN)N1 | – | inactive |
| COC(=O)c1cnn(C(=O)c2cc(OC)ccc2Br)c1N | – | 28.2 µM (active) |
| CCOc1ccc(C(=O)Cc2cc(OC)c(OC)cc2[N+](=O)[O-])cc1 | – | 7.94 µM (active) |
| CO/N=C(\C(=O)N[C@@H]1C(=O)N2C(C(=O)O)=C(COC(C)=O)CS[C@@H]12)c1csc(N)n1 | – | inactive |
| O=C(O)c1ccc(Nc2ccnc3cc(Cl)ccc23)cc1O | -7.77% [at 11.4 µM] | – |
| COCCn1c(=O)c(-c2cccs2)nc2cnc(Oc3ccccc3)nc21 | – | 20 µM (active) |
| O=C(COc1ccc(Cl)cc1Cl)N/N=C/CCc1ccccc1 | – | 11.2 µM (active) |
| COc1ccccc1CNc1ccnc(-c2ccc(N(C)C)cc2)n1 | – | 7.94 µM (active) |
| O=C(C1CCN(S(=O)(=O)c2cccc3nsnc23)CC1)N1CCCc2ccccc21 | – | 14.1 µM (active) |
| O=C(O)CCCCCn1c(SCC(=O)N2CCCC2)nc2ccsc2c1=O | – | inactive |
| CCC1(c2ccccc2)C(=O)NCNC1=O | – | inactive |
| O=c1nc2ccccc2c2n1CC(CN1CCN(c3cccc(Cl)c3)CC1)N2 (centres undefined) | – | inactive |
| C[C@@H](C(=O)Nc1ccc2ccccc2c1)[C@@H]1C[C@@]1(C)[C@@H](NS(=O)(=O)c1ccc(-c2ccccc2)cc1)c1ccccc1 | – | inactive |
| O=C(C/C=N/OCc1ccc(Cl)cc1Cl)c1ccc(Cl)cc1 | – | 25.1 µM (active) |
| O=C(/C=C/c1ccc(Cl)cc1)Nc1ccc(N2CCCCC2)cc1 | – | inactive |
| CC1(C)Cc2c(ccc3ccccc23)C(=O)N1 | – | inactive |
| CN(Cc1ccco1)c1ncncc1-c1ccc2c(c1)OCO2 | – | 1.26 µM (active) |
| Cn1cccc1C(=O)N1CCC2(CCN(Cc3ccccc3)CC2)CC1 | – | inactive |
| COc1ccccc1CN1CCC2(CC1)CCN(C(=O)c1ccco1)CC2 | – | inactive |
| CCOC(=O)CSC1=NC(=O)/C(=C\c2ccc(Cl)cc2)S1 | – | inactive |

| SMILES | activity, negative = inhibition | AC50 |
| --- | --- | --- |
| O=C(O)c1cc(=O)c2c(OCC(O)COc3cccc4oc(C(=O)O)cc(=O)c34)cccc2o1 | – | inactive |
| COc1cccc(Nc2ncc3nc(-c4ccc(F)cc4)c(=O)n(CCC#N)c3n2)c1 | – | 3.16 µM (active) |
| CCC(=O)Nc1ccc(C(=O)NNC(=O)c2cccs2)cc1 | – | inactive |
| COc1ccccc1CN1CCCC2(CCN(S(C)(=O)=O)CC2)C1 | – | inactive |
| COCCn1c(=O)c(CCc2ccccc2)nc2cnc(OC)nc21 | – | 12.6 µM (active) |
| COc1ccc(/C=C/C(=O)c2ccoc2)cc1 | – | inactive |
| Cc1cccc(C(=O)NCN2CCN(c3ccccc3C#N)CC2)c1 | – | inactive |
| Cc1c(C)c(C)c(CC2(C)CSC2)c(CC2(C)CSC2)c1C | -14.4% [at 11.4 µM] | – |
| C[C@]1(c2ccccc2)OC(C(=O)O)=CC1=O | – | inactive |
| O=C(C1CCN(S(=O)(=O)c2cccc3nsnc23)CC1)N1CCN(c2ccccc2F)CC1 | – | inactive |
| NC1(C(=O)O)C[C@@H](C(=O)O)[C@H](C(=O)O)C1 | – | inactive |
| Cc1nc2cnc(N3CCNCC3)nc2n(Cc2ccc(F)cc2)c1=O | – | 15.8 µM (active) |
| CCCCCCCCCCCCCCCC(=O)C(F)(F)F | – | inactive |
| CC(=O)OC[C@H]1O[C@@H](O/N=C(\C)CCC(=O)OC[C@@H]2O[C@H](C#Cc3ccccc3)C=C[C@@H]2Oc2ccc(C)cc2)[C@H](OC(C)=O)[C@@H](OC(C)=O)[C@H]1OC(C)=O | – | 3.16 µM (active) |
| Cc1c(C(=O)O)oc2ccc(S(=O)(=O)NCc3ccc4c(c3)OCO4)cc12 | – | 15.8 µM (active) |
| COc1ccc(-n2c(=O)c(-c3cn(C)c4ccccc34)nc3cncnc32)cc1 | – | 20 µM (active) |
| Cc1ncc(COP(=O)(O)O)c(C)c1O | -9.44% [at 11.4 µM] | – |
| Cc1nn(-c2ccc(F)cc2)c(Cl)c1/C=C(\CCC(=O)O)c1nc2ccccc2s1 | – | inactive |
| COc1ccc(C(C(=O)NC2CCCC2)N(Cc2ccc(F)cc2)C(=O)c2ccn[nH]2)cc1OC (centres undefined) | – | 3.98 µM (active) |
| CCN(CCCNC(=O)CC(C(=O)N1CCc2ccccc21)n1ccnc1)c1ccccc1 (centres undefined) | – | 0.794 µM (active) |
| COC(=O)CSc1nnc(CNc2ccc(Cl)cc2)n1-c1ccccc1 | – | 12.6 µM (active) |
| COc1ccc(N2CCc3c(C)nc4c(OC)cc(OC)cc4c32)c(OC)c1 | – | 5.01 µM (active) |
| Brc1ccc(/C=C/C=N/Nc2nc3ccccc3s2)cc1 | – | inactive |
| CN(C)Cc1ccc(C(C)(C)C)cc1-c1cc(C(C)(C)C)ccc1CN(C)C | 0.94% [at 11.4 µM] | – |

| SMILES | activity, negative = inhibition | AC50 |
| --- | --- | --- |
| COC(=O)[C@H](CCSC)NC(=O)C/C=C\[C@@H](C)CO | -19.4% [at 11.4 µM] | – |
| N#CC(c1ccc(Cl)cc1)(c1ncc(C(F)(F)F)cc1Cl)N1CCOCC1 (centres undefined) | – | 12.6 µM (active) |
| O=C(NC1CCCCC1)C1CC=CCC1C(=O)OCC(Cl)=C(Cl)Cl (centres undefined) | – | 7.94 µM (active) |
| O=C(c1csnn1)N1CCC2(CC1)CCN(c1ccccc1)CC2 | – | inactive |
| COc1ccc(OC)c(NC(=O)c2cc3n(n2)C(C(F)(F)F)CC(c2ccc4c(c2)OCO4)N3)c1 (centres undefined) | – | 3.98 µM (active) |
| CN(Cc1ccccc1)c1nc(-c2ccc([N+](=O)[O-])cc2)nc2ccccc12 | – | 1.12 µM (active) |
| CCc1nnc(NS(=O)(=O)c2ccc(N=Cc3c(C)[nH]n(-c4ccc(C)cc4)c3=O)cc2)s1 | – | 22.4 µM (active) |
| CCOc1c2ccc(C(=O)NCc3cc(C(F)(F)F)cc(C(F)(F)F)c3)cc2nn1C | – | 12.6 µM (active) |
| CC(=O)N1CCC2(CC1)CN(Cc1ccccc1)C2 | – | inactive |
| CSc1nc(-c2ccc(C)cc2)nc(C(Cl)Cl)n1 | – | inactive |
| COC(=O)N1CC(=O)N(OC)C1c1ccc(Cl)cc1Cl (centres undefined) | – | inactive |
| O=C(O)Cn1ccnc1[N+](=O)[O-] | 1.73% [at 11.4 µM] | – |
| Cn1cccc1C(=O)N1CCC2(CC1)CN(Cc1cc(C(F)(F)F)cc(C(F)(F)F)c1)C2 | – | inactive |
| COc1ccc(CNc2ncncc2-c2ccccc2C)c(OC)c1 | – | 0.398 µM (active) |
| CC(C)CC(=O)Nc1ccccc1-c1nnn(CC(=O)N2CCc3ccccc3C2)n1 | – | inactive |
| O=c1cnc2cnc(N3CCNCC3)nc2n1Cc1ccc(F)cc1 | – | 7.94 µM (active) |
| COc1ccccc1CNc1ncnc2ccc(-c3ccc(C(=O)N(C)C)cc3)cc12 | – | 10 µM (active) |
| O=C(N/N=C/c1cccc(Oc2ccccc2)c1)c1cccc(Br)c1 | – | inactive |
| CCC/C=C(\CCC)C(NP(=O)(c1ccccc1)c1ccccc1)c1ccc(-c2ccccc2)cc1 (centres undefined) | – | 3.98 µM (active) |
| CCCNC(=O)OC[C@@H]1O[C@H](CCO/N=C2\c3cc(OC)ccc3O[C@H](c3cccc(OC)c3)[C@H]2O)C=C[C@@H]1Oc1ccc(OC)cc1 | – | 5.01 µM (active) |
| CN(CC(=O)O/N=C(\N)c1ccccn1)S(=O)(=O)c1ccccc1 | – | inactive |
| c1ccc(C[C@@H](Nc2cccnc2)c2ccccc2)cc1 | – | 3.16 µM (active) |
| Cc1ccccc1OCC(=O)OC1CCN(C)CC1 | – | inactive |
| Cn1cccc1C(=O)N1CCC2(CC1)CN(C(=O)Nc1ccccc1)C2 | – | inactive |

| SMILES | activity, negative = inhibition | AC50 |
| --- | --- | --- |
| CCC(=O)c1ccc(OCc2ccc(C(=O)OC)cc2)c(OC)c1 | – | 4.47 µM (active) |
| CCOC(=O)CC(NC(=O)c1ccco1)c1ccc(OC)cc1 (centres undefined) | – | inactive |
| CC(C)=NO[C@@H](C)c1cn([C@@H]2COC[C@@H]2O)nn1 | -6.38% [at 11.4 µM] | – |
| CN(Cc1ccccc1)S(=O)(=O)c1ccc(OCC(=O)N2CCOCC2)cc1 | – | inactive |
| CCOc1[nH]n(-c2ccc(Cl)cc2)c(=O)c1C=Nc1ccc(Cl)cc1 | – | inactive |
| COc1ccc(NC(=O)N2CCC3(CC2)CCN(C(=O)c2ccco2)CC3)cc1 | – | inactive |
| COc1ccccc1CNc1cc(-c2ccc(C(=O)N(C)C)cc2)ncn1 | – | 25.1 µM (active) |
| Cc1nc2cnc(N(C)C)nc2n(CCC#N)c1=O | – | inactive |
| CCOc1ccc(CN(C(=O)c2oc3ccccc3c2C)C2CCS(=O)(=O)C2)cc1 (centres undefined) | – | 12.6 µM (active) |
| Cc1ccc(S(=O)(=O)N(CC(=O)NCCC2=CCCCC2)Cc2ccccc2F)cc1 | -9.36% [at 2.29 µM] | – |
| Cc1nc(N=Nc2cc(S(=O)(=O)O)ccc2S(=O)(=O)O)c(COP(=O)(O)O)c(C=O)c1O | – | inactive |
| COc1cccc(Nc2ncc3nc(C)c(=O)n(C4CC4)c3n2)c1 | – | 6.31 µM (active) |
| COc1ccc(NC(=O)N2CC[C@@]3(CCCNC3)C2)cc1 | – | inactive |
| CN(C)CCCO[C@H]1[C@@H]2OC(C)(C)O[C@@H]2O[C@@H]1[C@H](O)CO | 1.58% [at 25.6 µM] | – |
| CN(CCc1ccc(Cl)c(Cl)c1)CCN1CCCCCC1 | – | 10 µM (active) |
| O=C1c2ccccc2C(=O)N1CC1CCCO1 (centres undefined) | – | inactive |
| COc1ccccc1N1CCN(Cc2cc(=O)n3ccsc3n2)CC1 | – | inactive |
| N#Cc1cccc(-c2nc3cnc(Nc4ccccc4)nc3n(C[C@H]3CCCO3)c2=O)c1 | – | inactive |
| CN(N=O)c1ccc(/C=C\c2ccnc3ccccc23)cc1 | -15.2% [at 11.4 µM] | – |
| CO[C@H]1COC(=O)C/C=C\[C@H](C)COC(=O)[C@@H](C)NC(=O)C/C=C\[C@@H]1C | -29.4% [at 11.4 µM] | – |
| CC(=O)c1c(C)[nH]c(C(=O)COc2ccc(C#N)cc2)c1C | – | 3.16 µM (active) |
| CCOc1ccc(/C(O)=C2\C(=O)C(=O)N(CCOCCO)C2c2ccccc2OC)cc1 (centres undefined) | – | inactive |

Source: PubChem BioAssay AID1851 (National Center for Advancing Translational Sciences (NCATS), 2009)
